Only some compounds are listed: those with a hit (about 15% of all), similar ones and a draw of the others.
TDP1 cell CPT: DT40-hTDP1 cell growth loss with CPT | Potency, µM (series often up to 46.2 µM), inactives show at the highest dose activity change, negative = growth inhibition, actives largely listed as inhibitors | chicken DT40 Tdp1-/-;hTDP1 cells + 20 nM CPT, ATP luminescence, 48 h | hit rate 12% among 420,000; note: nearly all actives have a fitted effect of over 55% in size
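Cell growth measured by CellTiter-Glo luminescence after a minimum 48 h, 37 C compound exposure with 20 nM CPT in Tdp1-knockout DT40 cells stably expressing hTDP1, seeded 400/well; qHTS titration format.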
TDP1 cell noCPT: qHTS for Inhibitors of human tyrosyl-DNA phosphodiesterase 1 (TDP1): qHTS in cells in absence of CPT; DT40 Tdp1-/- hTDP1 cells, no CPT, ATP luminescence, 48 h; Potency, µM (highest dose often 46.2 µM), inactives show at the top dose activity change, negative = growth inhibition, hits mostly inhibitors; hit rate 15% among 420,000; note: nearly all actives have a fitted effect of over 55% in size
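Camptothecin absent (DMSO only). Human TDP1-complemented DT40 knockout cells, 400 cells/well, 37 °C for minimum 48 hr; ATP measured via CellTiter-Glo, 30 min dark incubation, luminescence.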
12-LOX inh: ALOX12 (human) lipoxygenase inhibition; P18054; purified 12hLO, xylenol orange hydroperoxide absorbance; Potency, µM (titrated, usually from 108 µM), without a hit: at the top dose activity change, negative = inhibition, most hits filed as inhibitors; hit rate 1.1% among 580,000; AID 1671190
Target sequence (P18054 whole entry, looked up): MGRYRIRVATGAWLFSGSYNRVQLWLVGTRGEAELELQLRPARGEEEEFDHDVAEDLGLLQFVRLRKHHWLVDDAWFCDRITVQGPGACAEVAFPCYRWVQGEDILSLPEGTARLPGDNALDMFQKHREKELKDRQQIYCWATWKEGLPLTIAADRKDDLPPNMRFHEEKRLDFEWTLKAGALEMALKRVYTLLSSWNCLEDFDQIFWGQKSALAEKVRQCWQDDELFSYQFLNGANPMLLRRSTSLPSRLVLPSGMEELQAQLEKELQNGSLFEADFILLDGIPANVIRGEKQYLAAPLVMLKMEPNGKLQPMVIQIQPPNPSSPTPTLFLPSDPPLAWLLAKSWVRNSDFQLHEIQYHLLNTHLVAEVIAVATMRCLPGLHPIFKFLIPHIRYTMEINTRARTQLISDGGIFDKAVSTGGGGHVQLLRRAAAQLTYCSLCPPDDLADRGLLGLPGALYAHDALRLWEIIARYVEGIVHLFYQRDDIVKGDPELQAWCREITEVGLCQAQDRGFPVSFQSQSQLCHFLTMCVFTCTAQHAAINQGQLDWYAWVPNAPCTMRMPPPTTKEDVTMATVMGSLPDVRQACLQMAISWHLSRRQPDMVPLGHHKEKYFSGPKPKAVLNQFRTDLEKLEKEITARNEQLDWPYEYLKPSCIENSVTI
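Hydroperoxide product was detected by ferrous iron/xylenol orange as the 573 to 405 nm absorbance ratio. Arachidonic acid at 40 uM (final) was turned over for 30 min at room temperature by 150 nM human 12hLO, pH 7.0 Hepes buffer, after 15 min compound preincubation.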
ELG1 DNA repair: ELG1-dependent DNA repair inhibition; HEK293T ELG1-luciferase reporter, luminescence, 16 h; DNA damage induced by 5-fluorouridine; hit rate 2.3% among 330,000; Potency, µM (top dose mostly 46.1 µM), for inactives: top-dose activity change, negative = inhibition, most hits filed as inhibitors; note: nearly all actives have a fitted effect of over 55% in size
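Cells (2,000 per well) received 5-fluorouridine plus test compound or DMSO and were incubated 16 hr at 37 °C, 5% CO2. Luciferase activity was read by luminescence 30 min after ONE-Glo addition; signal suppression marked inhibition of damage-induced ELG1 function.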
VP16 counter: Gal4-VP16 reporter inhibition counter-screen; hit rate 3.5% among 310,000; Potency, µM (doses to about 53.6 µM), for inactives: top-dose activity, negative = inhibition, usual class: inhibitors; Drosophila S2 Gal4-VP16 UAS-luciferase, luminescence, 20 h; AID 2546;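 note: Gal4-VP16 expression switched on by copper sulfate through the metallothionein promoter; nearly all actives have a fitted effect of over 50% in size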
RORgamma inh: ROR gamma (mouse) transcription inhibition; Drosophila S2 Gal4-RORgamma UAS-luciferase reporter, 20 h; Potency, µM (series often up to 53.6 µM), without a hit: at the highest dose activity change, negative = inhibition, hits mostly inhibitors; hit rate 5.4% among 310,000; note: nearly all actives have a fitted effect of over 60% in size
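A Gal4/UAS one-hybrid system in insect cells: metallothionein-promoter Gal4–ROR gamma fusion plus Photinus luciferase reporter. Copper sulfate 700 uM final, 20 hr ambient incubation, luminescent detection after 10 min with reagent.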
* hit, by the source's call. Calls come from the whole dose curve; as a rule, active = well fitted curve in the direction sought with a large enough effect; inconclusive = small, poorly fitted or top-dose-only effect, or another doubt; inactive = no such curve, though single readings can be large; an effect the other way counts as inactive or inconclusive. % is set by controls: 0 for no effect and ±100 for the full control effect; potency is the fitted concentration of half-maximal effect.

What do the screens show for `COc1ccc(-c2nc3sc(CCNC(=O)Cc4ccccc4)c(C)n3n2)cc1`?
TDP1 cell CPT: 14.6µM*; TDP1 cell noCPT: 20.6µM*; 12-LOX inh: inconclusive

How did O=C1NC2(CCCCC2)N(C(=O)c2ccccc2Cl)C2=C1CCCC2 do in these assays?
12-LOX inh: -38.8%

What do the screens show for `CC(=O)NCCc1ccc(C(=O)COc2c(Cl)cccc2Cl)s1`?
12-LOX inh: 5.8%

What do the screens show for `Cc1[nH]c2c(C(=O)N(C)C3CCS(=O)(=O)C3)cccc2c1C` (configuration not stated)?
12-LOX inh: 4.7%

Results for Cn1c(O)c(/C=N/NC(=O)c2cc3ccccc3cc2O)c2ccccc21 ?
TDP1 cell CPT: 16.4µM*; TDP1 cell noCPT: 14.6µM*; 12-LOX inh: -0.2%; ELG1 DNA repair: inconclusive; VP16 counter: inconclusive; RORgamma inh: 7.94µM*

Results for COc1ccccc1N1CCN(C(=S)Nc2ccc(S(=O)(=O)N3CCOCC3)cc2)CC1 ?
TDP1 cell CPT: 18.4µM*; TDP1 cell noCPT: 14.6µM*; 12-LOX inh: -3.2%; ELG1 DNA repair: inconclusive; VP16 counter: inconclusive; RORgamma inh: -93.3%

What do the screens show for `Cc1ccc(OCc2cc(C(=O)NCCc3cccnc3)no2)cc1C`?
TDP1 cell CPT: inconclusive; TDP1 cell noCPT: inconclusive; 12-LOX inh: 19.9%; ELG1 DNA repair: inconclusive; VP16 counter: 7.2%; RORgamma inh: -4.0%

How did CCOc1ccc(NC(=O)N(Cc2c[nH]c3ccccc23)C2CCCCC2)cc1 do in these assays?
TDP1 cell CPT: 8.2µM*; TDP1 cell noCPT: 18.4µM*; 12-LOX inh: -7.6%

How did CCOC(=O)c1ccc(NC(=O)CC2Sc3ccccc3NC2=O)cc1 (configuration not stated) do in these assays?
12-LOX inh: 10.5%

What do the screens show for `CCOc1ccccc1CNC(=O)CCCN1C(=O)CCn2nc(-c3cccn3C)cc21`?
TDP1 cell CPT: 18.4µM*; TDP1 cell noCPT: inconclusive; 12-LOX inh: inconclusive

What do the screens show for `O=C(Nc1ccc(Br)cc1)c1cccc(N2C(=O)C3C4CCC(C4)C3C2=O)c1` (configuration not stated)?
TDP1 cell CPT: inconclusive; TDP1 cell noCPT: 29.1µM*; 12-LOX inh: -20.4%; ELG1 DNA repair: 16.4µM*; VP16 counter: -1.2%; RORgamma inh: inconclusive

Results for COc1ccc(C)cc1-n1c(SCC(=O)Nc2ccc(C(N)=O)cc2)nc2ccccc2c1=O ?
12-LOX inh: -7.0%

How did CC(O)c1nc2ccccc2n1CCCc1ccccc1 (configuration not stated) do in these assays?
TDP1 cell CPT: 18.4µM*; TDP1 cell noCPT: -24.8%; 12-LOX inh: 7.6%; ELG1 DNA repair: 8.3%; VP16 counter: -0.1%; RORgamma inh: 3.4%

Results for COc1cc(Cl)ccc1OC1(C)CCN(Cc2ccccc2OC(F)F)C1 (configuration not stated) ?
TDP1 cell CPT: 20.6µM*; TDP1 cell noCPT: 20.6µM*; 12-LOX inh: -8.8%

Source: PubChem BioAssay (National Center for Advancing Translational Sciences (NCATS))
